Laboratory results: PubChem BioAssay (Tox21)
Results filed as inconclusive are left out. A call without a number means that no potency is given here. Activity calls are given as the source filed them. Calls follow the shape of the dose curve; as a rule, active = well fitted curve in the direction sought with a large enough effect in the repeat runs; inconclusive = weak or mixed curves; inactive = no such curve, though single readings can be large; an effect the other way counts as inactive or inconclusive.

Columns and labels:
[1] = target: Cytochrome P450 2C9 (Homo sapiens) (UniProt P11712); assay: Cytochrome P450 Family 2 Subfamily C Member 9 (CYP2C9) small molecule antagonists: luciferase reporter qHTS assay (AID 1671198); also: nearly all actives have a fitted effect of over 50% in size
Chain of Cytochrome P450 2C9 (Homo sapiens) (P11712 whole entry, looked up): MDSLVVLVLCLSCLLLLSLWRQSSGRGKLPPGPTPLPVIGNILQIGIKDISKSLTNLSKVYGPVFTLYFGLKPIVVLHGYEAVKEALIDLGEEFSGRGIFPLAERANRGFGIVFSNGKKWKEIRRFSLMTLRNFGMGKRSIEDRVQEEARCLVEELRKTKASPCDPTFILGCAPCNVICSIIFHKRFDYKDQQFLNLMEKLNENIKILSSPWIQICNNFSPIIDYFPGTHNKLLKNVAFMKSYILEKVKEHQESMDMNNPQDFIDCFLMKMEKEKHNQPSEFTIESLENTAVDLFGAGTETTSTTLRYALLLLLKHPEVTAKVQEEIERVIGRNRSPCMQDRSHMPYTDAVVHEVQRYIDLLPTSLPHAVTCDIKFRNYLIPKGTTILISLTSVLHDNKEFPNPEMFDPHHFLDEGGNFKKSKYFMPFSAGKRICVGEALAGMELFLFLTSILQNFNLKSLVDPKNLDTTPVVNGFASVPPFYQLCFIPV
Summary of the method: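 Enzyme-substrate mix preincubated with compound 10 min at room temperature; reaction started with NADPH regeneration solution, 1 h 37C. Luminescent luciferin product read after 20 min detection reagent.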

[2] = target: Cytochrome P450 1A2 (Homo sapiens) (UniProt P05177); assay: Cytochrome P450 Family 1 Subfamily A Member 2 (CYP1A2) small molecule antagonists: luciferase reporter qHTS assay (AID 1671199); also: nearly all actives have a fitted effect of over 50% in size
Chain of Cytochrome P450 1A2 (Homo sapiens) (P05177 whole entry, looked up): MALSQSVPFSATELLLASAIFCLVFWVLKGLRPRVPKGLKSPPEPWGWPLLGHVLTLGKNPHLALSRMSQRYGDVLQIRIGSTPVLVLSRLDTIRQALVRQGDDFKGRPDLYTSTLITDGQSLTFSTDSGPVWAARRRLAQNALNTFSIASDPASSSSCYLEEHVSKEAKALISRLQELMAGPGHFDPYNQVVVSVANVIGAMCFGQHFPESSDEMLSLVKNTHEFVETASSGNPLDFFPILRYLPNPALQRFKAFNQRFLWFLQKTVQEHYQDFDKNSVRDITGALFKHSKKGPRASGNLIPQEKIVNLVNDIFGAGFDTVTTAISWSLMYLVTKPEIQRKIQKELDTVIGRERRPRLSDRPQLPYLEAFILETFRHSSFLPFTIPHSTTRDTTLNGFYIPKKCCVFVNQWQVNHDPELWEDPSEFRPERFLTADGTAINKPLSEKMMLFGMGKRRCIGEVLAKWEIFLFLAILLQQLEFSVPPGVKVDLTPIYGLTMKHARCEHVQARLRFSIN
Summary of the method: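 Quantitative high-throughput format using the P450-Glo CYP1A2 system. Reaction initiated by NADPH regeneration solution, 1 h at room temperature, then stopped with detection reagent; luminescence measured 20 min later.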

[3] = target: Voltage-gated inwardly rectifying potassium channel KCNH2 (Homo sapiens) (UniProt Q12809); assay: Human Ether-a-go-go-Related Gene (hERG) channel small molecule antagonists: fluorescence cell-based qHTS assay (AID 1671200); also: nearly all actives have a fitted effect of over 50% in size
Chain of Voltage-gated inwardly rectifying potassium channel KCNH2 (Homo sapiens) (Q12809 whole entry, looked up): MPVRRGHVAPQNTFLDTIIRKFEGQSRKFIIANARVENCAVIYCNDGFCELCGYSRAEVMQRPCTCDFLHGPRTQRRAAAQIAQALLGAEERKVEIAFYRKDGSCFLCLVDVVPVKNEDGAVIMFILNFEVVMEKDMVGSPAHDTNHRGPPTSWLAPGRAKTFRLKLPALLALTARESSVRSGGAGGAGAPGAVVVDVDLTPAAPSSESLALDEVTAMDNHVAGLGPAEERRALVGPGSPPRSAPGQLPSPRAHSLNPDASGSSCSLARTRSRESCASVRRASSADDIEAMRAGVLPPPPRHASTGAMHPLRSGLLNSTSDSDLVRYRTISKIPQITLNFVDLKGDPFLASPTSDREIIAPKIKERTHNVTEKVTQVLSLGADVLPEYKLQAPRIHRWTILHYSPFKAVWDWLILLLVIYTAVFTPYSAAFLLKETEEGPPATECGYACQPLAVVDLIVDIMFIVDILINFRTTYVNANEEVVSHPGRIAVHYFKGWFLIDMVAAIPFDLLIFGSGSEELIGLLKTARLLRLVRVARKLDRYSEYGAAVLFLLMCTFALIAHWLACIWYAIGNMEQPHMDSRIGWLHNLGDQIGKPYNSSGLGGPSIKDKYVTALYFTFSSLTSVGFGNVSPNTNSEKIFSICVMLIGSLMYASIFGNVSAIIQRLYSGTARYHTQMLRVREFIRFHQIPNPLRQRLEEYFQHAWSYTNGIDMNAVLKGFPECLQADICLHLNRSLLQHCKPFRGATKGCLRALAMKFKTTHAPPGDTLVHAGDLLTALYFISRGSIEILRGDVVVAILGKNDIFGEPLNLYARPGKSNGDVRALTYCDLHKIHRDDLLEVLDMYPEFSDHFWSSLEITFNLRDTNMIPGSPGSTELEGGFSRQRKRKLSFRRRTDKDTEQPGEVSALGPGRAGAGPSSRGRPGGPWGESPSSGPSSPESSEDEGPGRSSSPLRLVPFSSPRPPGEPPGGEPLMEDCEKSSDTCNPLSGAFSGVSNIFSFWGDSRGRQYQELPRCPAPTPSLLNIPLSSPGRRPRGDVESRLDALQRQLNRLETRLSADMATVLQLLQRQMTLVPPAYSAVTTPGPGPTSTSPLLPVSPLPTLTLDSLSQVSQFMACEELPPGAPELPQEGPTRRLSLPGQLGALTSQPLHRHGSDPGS
Summary of the method: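 Kinetic two-minute fluorescence traces, sampled at 1 s, were collected following thallium stimulus of U2OS cells (1000 per well) that had been cultured overnight at 37 C and loaded with FluxOR II.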

[4] = target: Cytochrome P450 3A4 (Homo sapiens) (UniProt P08684); assay: Cytochrome P450 Family 3 Subfamily A Member 4 (CYP3A4) small molecule antagonists: luciferase reporter qHTS assay (AID 1671201); also: nearly all actives have a fitted effect of over 50% in size
Chain of Cytochrome P450 3A4 (Homo sapiens) (P08684 whole entry, looked up): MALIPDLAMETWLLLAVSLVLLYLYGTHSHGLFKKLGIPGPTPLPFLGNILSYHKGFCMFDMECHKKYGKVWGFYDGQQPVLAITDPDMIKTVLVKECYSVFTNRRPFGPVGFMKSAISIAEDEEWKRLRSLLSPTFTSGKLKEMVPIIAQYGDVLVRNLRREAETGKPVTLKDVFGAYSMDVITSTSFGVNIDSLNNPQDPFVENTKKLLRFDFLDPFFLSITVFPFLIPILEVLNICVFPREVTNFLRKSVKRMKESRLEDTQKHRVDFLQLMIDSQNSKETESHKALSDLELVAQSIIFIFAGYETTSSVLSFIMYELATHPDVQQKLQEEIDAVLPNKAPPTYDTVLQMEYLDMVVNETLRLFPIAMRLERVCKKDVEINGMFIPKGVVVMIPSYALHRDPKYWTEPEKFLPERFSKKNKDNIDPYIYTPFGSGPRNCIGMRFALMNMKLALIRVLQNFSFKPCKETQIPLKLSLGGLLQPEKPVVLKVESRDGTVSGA
Summary of the method: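 Proluciferin-to-luciferin conversion by CYP3A4, NADPH-regenerated, 1 h RT; luminescence read as RLU. Ketoconazole as control.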

[5] = target: Cytochrome P450 2C19 (Homo sapiens) (UniProt P33261); assay: Cytochrome P450 Family 2 Subfamily C Member 19 (CYP2C19) small molecule antagonists: luciferase reporter qHTS assay (AID 1671197); also: nearly all actives have a fitted effect of over 65% in size
Chain of Cytochrome P450 2C19 (Homo sapiens) (P33261 whole entry, looked up): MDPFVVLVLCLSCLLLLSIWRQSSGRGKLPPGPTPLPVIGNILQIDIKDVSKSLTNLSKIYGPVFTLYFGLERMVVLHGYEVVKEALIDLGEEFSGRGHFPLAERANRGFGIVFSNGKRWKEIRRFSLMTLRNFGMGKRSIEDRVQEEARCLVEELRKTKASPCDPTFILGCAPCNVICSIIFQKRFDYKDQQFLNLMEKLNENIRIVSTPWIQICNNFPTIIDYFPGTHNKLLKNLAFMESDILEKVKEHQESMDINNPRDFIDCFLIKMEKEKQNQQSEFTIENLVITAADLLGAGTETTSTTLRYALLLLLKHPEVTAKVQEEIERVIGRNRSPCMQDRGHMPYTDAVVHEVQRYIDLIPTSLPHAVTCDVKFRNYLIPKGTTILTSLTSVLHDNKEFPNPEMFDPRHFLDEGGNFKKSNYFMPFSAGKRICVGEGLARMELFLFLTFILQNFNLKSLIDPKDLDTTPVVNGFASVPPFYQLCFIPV
Summary of the method: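 Compounds were tested on CYP2C19 activity via proluciferin conversion to luciferin. The 37C, 1 h reaction followed NADPH addition; detection reagent stopped it.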
Potency is read from the fitted curve at half-maximal effect.

SMILES | Potency [1] | Potency [2] | Potency [3] | Potency [4] | Potency [5]
CC1(C)O[C@@H]2C[C@H]3[C@@H]4C[C@H](F)C5=CC(=O)C=C[C@]5(C)[C@H]4[C@@H](O)C[C@]3(C)[C@]2(C(=O)CO)O1 | inactive | inactive | inactive | 4.9 µM (active) | –
CC(C)C(O)(c1ccc(OC(F)(F)F)cc1)c1cncnc1 (stereo not drawn) | – | – | inactive | – | –
CC/C=C1/OC(=O)c2ccccc21 | – | 5.51 µM (active) | inactive | inactive | –
CCOC(=O)OC(C)OC(=O)[C@@H]1N2C(=O)[C@@H](NC(=O)[C@H](N)c3ccccc3)[C@H]2SC1(C)C (stereo partly drawn) | – | – | inactive | – | –
COc1ccccc1Oc1c(NS(=O)(=O)c2ccc(C(C)(C)C)cc2)nc(-c2ncccn2)nc1OCCO | – | inactive | inactive | inactive | inactive
OC1(c2ccccc2)CCNCC1 | inactive | inactive | inactive | inactive | –
CC(C)C=O | – | – | inactive | – | –
CC1(C)[C@@H](OC(=O)CCC(=O)O)CC[C@]2(C)[C@H]3C(=O)C=C4[C@@H]5C[C@@](C)(C(=O)O)CC[C@]5(C)CC[C@@]4(C)[C@]3(C)CC[C@@H]12 | – | – | inactive | – | –
Cc1[nH]cnc1CN1CCc2c(c3ccccc3n2C)C1=O | 2.19 µM (active) | 0.812 µM (active) | – | – | –
c1csc(SSc2cccs2)c1 | 5.03 µM (active) | 31.7 µM (active) | inactive | inactive | –
C=C/C(C)=C/C/C=C(\C)CCC=C(C)C | 31.7 µM (active) | inactive | inactive | 15.9 µM (active) | –
CN1C[C@H](C(=O)N[C@]2(C)O[C@@]3(O)[C@@H]4CCCN4C(=O)[C@H](Cc4ccccc4)N3C2=O)C[C@@H]2c3cccc4[nH]cc(c34)C[C@H]21 | – | inactive | – | – | –
CN1C(=O)N(c2ccccc2Br)Cc2cnc(Nc3ccc4c(c3)OCC(CO)O4)nc21 (stereo not drawn) | 11.2 µM (active) | 28.3 µM (active) | 43.6 µM (active) | inactive | 7.1 µM (active)
CN1C(=O)c2ccccc2C1=O | 10 µM (active) | – | inactive | inactive | –
CCC(C)(C)OC | inactive | – | inactive | inactive | –
C1C[C@@H]2[C@H]3CC[C@H](C3)[C@@H]2C1 | inactive | – | inactive | – | –
CCOC(=O)C1=C(C)NC(C)=C(C(=O)OC)C1c1cccc(Cl)c1Cl (stereo not drawn) | – | – | inactive | – | –
O=c1cc(-c2ccccc2)oc2cc(O)cc(O)c12 | – | – | inactive | 17.8 µM (active) | –

SMILES | Potency [1] | Potency [2] | Potency [3] | Potency [4] | Potency [5]
CCCCCCCCCI | – | – | inactive | inactive | inactive
O=C(O)CCCCCCCCCCCBr | inactive | – | inactive | inactive | –
Clc1cc(Cl)nc(Cl)n1 | inactive | 36 µM (active) | inactive | inactive | –
CC(=O)OCCN(CCOC(C)=O)c1ccc(N=Nc2ccc([N+](=O)[O-])cc2C#N)cc1 | 15.9 µM (active) | – | 17.4 µM (active) | 3.56 µM (active) | –
CC(C)(O)c1ccc(CNC(=O)c2cccnc2Oc2ccc3nonc3c2)cc1 | 25.2 µM (active) | – | inactive | 25.2 µM (active) | –
Cc1cc(O)c(C)c(C)c1O | – | 15.5 µM (active) | inactive | – | –
Oc1cccc(O)c1O | – | – | inactive | inactive | –
OC[C@H]1O[C@@H](n2cnc3c(=S)nc[nH]c32)[C@H](O)[C@@H]1O | 13.8 µM (active) | – | inactive | inactive | 7.76 µM (active)
O=c1c(O)c(-c2ccc(O)cc2)oc2cc(O)cc(O)c12 | – | – | inactive | – | –
CNC(=O)c1cnn(-c2nc(N)c3ncn([C@@H]4O[C@H](CO)[C@@H](O)[C@H]4O)c3n2)c1 | inactive | – | inactive | inactive | inactive
CCC1NC(=O)c2cc(S(N)(=O)=O)c(Cl)cc2N1 (stereo not drawn) | – | – | inactive | – | –
CCCCCCNC(=O)n1cc(F)c(=O)[nH]c1=O | 15.5 µM (active) | – | inactive | inactive | 34.7 µM (active)
O=C1Cc2ccccc2N1c1c(Cl)cccc1Cl | 35.6 µM (active) | inactive | 19.5 µM (active) | 17.8 µM (active) | 11.2 µM (active)
CCCCCC[C@@H](O)C/C=C\CCCCCCCC(=O)OCC(O)CO (stereo partly drawn) | 11.2 µM (active) | – | inactive | – | –
Nc1cccc2c1CN(C1CCC(=O)NC1=O)C2=O (stereo not drawn) | – | – | inactive | – | –
CCOc1cccc(-n2cc(C(=O)N3CCN(c4cc(C(=O)O)c5ccccc5c4)CC3)nc2-c2ccc(C)cc2)c1 | 67.7 µM (active) | inactive | – | inactive | –
CCC(=O)C1CC(C(C)C)CC=C1C (stereo not drawn) | – | 63.3 µM (active) | inactive | 39.9 µM (active) | 35.6 µM (active)
O=C1c2ccccc2C(=O)c2c(O)c(O)cc(O)c21 | 63.3 µM (active) | – | inactive | inactive | –
